This note sets out measurements from the OligoGym collection.
Also: reference of the scale not given here.

In the first experiment the target is TUBAL3. Briefly: pooled miR-30 sensor sort-seq; sequence = guide strand. Particulars: shRNA.
Sequence TTGTCCACCATGAAGGTACAGT yielded a sensor-assay potency score (higher = more potent) of -0.604.

TGCATTTTCCAGCTGATCCTGT gave a sensor-assay potency score (higher = more potent) of -0.383.

As to TAACTTGACATTCATTTGCACC, the sensor-assay potency score (higher = more potent) was -1.19.

As for TAAGGTACCAGGTTGGTCTGGA, the sensor-assay potency score (higher = more potent) came to 0.512.

Consider TAGTGTGGAACCTAGAGTCTTG, for which the sensor-assay potency score (higher = more potent) was -0.173.

In turn, TAGACCGAGAACTCCAGCTTAG came in with a sensor-assay potency score (higher = more potent) of -0.779.

The sequence TTAAGAGAGACGTAAACCCTGA displayed a sensor-assay potency score (higher = more potent) of -0.309.

On to TTCATTGTTGGTACTGACCCAC, for which the sensor-assay potency score (higher = more potent) was 0.0791.

TTCTCTGAGGTACCAGTGCAGA displayed a sensor-assay potency score (higher = more potent) of -1.43.

The next experiment concerns the target TUBB2B. The experiment is described as above. Particulars: shRNA.
Sequence AACATTGATTCTCTCCAGCTGC showed a sensor-assay potency score (higher = more potent) of -0.381.

TTCATTGTAGTAAACATTGATT yielded a sensor-assay potency score (higher = more potent) of -0.873.

In turn, ATGCTCATCACTGATGACCTCC yielded a sensor-assay potency score (higher = more potent) of -0.227.

GTAAACATTGATTCTCTCCAGC: the sensor-assay potency score (higher = more potent) is -1.79.

AACACGAAATTGTCTGGTCTGA displayed a sensor-assay potency score (higher = more potent) of -0.953.

TCGTTGTCAATGCAGTAGGTTT registered a sensor-assay potency score (higher = more potent) of -1.57.

ATGCAGTAGGTTTCATCTGTGT registered a sensor-assay potency score (higher = more potent) of -0.689.

Take TAACCGAATCCATCGTGCCTGG: the sensor-assay potency score (higher = more potent) was -0.853.

As to TAAACATTGATTCTCTCCAGCT, the sensor-assay potency score (higher = more potent) is -0.472.

Consider TCCATGGTAACTGCCAGTGGGG, for which the sensor-assay potency score (higher = more potent) is -1.71.

Regarding TAGTAAACATTGATTCTCTCCA, the sensor-assay potency score (higher = more potent) is 0.0212.

Turning to TTCCACCAGCTGGTGGACCGAG, the sensor-assay potency score (higher = more potent) is -1.21.
